# Test results reported in the supplement of paper PMC8728848.
# The entries come from a sample that favours the strongest signals as a whole.
# Assays:
# Experiment in all cases: glycan array binding signal (z-score within array); higher = stronger binding
# Settings in all cases: glycan notation: IUPAC condensed, linker removed
# [1] = biological target: Fuc(a1-2)Gal(b1-4)GlcNAc(b1-2)Man(a1-3)[Fuc(a1-2)Gal(b1-4)GlcNAc(b1-2)Man(a1-6)]Man(b1-4)GlcNAc(b1-4)GlcNAc
# Outline: (§1)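 Glycan array data came from 3228 arrays in the Consortium for Functional Glycomics database, and only arrays with an available protein sequence were kept. Glycan names were put into IUPAC-condensed notation, and columns mapping to the same glycan were averaged. The binding signal is a within-array Z-score, averaged across arrays of one protein sequence run at different concentrations or buffers and across linkers. A negative Z-score can be read as non-binding.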
# [2] = biological target: Fuc(a1-2)Gal(b1-4)[Fuc(a1-3)]GlcNAc(b1-2)Man(a1-3)[Fuc(a1-2)Gal(b1-4)[Fuc(a1-3)]GlcNAc(b1-2)Man(a1-6)]Man(b1-4)GlcNAc(b1-4)GlcNAc
# Outline: as §1
# Fuc(a1-2)[Gal(a1-3)]Gal = biological target: Fuc(a1-2)[Gal(a1-3)]Gal
# Outline: as §1
# [3] = biological target: Fuc(a1-2)[Gal(a1-3)]Gal(b1-4)GlcNAc(b1-2)Man(a1-3)[Fuc(a1-2)[Gal(a1-3)]Gal(b1-4)GlcNAc(b1-2)Man(a1-6)]Man(b1-4)GlcNAc(b1-4)GlcNAc
# Outline: as §1
# [4] = biological target: Fuc(a1-2)[GalNAc(a1-3)]Gal(b1-4)GlcNAc(b1-2)Man(a1-3)[GalNAc(a1-3)[Fuc(a1-2)]Gal(b1-4)GlcNAc(b1-2)Man(a1-6)]Man(b1-4)GlcNAc(b1-4)GlcNAc
# Outline: as §1
# [5] = biological target: Fuc(a1-2)[GalNAc(a1-3)]Gal(b1-4)GlcNAc(b1-3)Gal(b1-4)GlcNAc
# Outline: as §1
# [6] = biological target: Fuc(a1-3)[Gal(b1-4)]GlcNAc(b1-2)Man(a1-6)[Gal(b1-4)GlcNAc(b1-2)Man(a1-3)]Man(b1-4)GlcNAc(b1-4)GlcNAc
# Outline: as §1
# [7] = biological target: Fuc(a1-3)[Gal(b1-4)]GlcNAc6S
# Outline: as §1
# [8] = biological target: Fuc(a1-3)[Gal3S(b1-4)]GlcNAc
# Outline: as §1
# [9] = biological target: Gal(a1-3)Gal(b1-4)[Fuc(a1-3)]GlcNAc(b1-2)Man(a1-3)[Gal(a1-3)Gal(b1-4)[Fuc(a1-3)]GlcNAc(b1-2)Man(a1-6)]Man(b1-4)GlcNAc(b1-4)GlcNAc
# Outline: as §1
# Gal(a1-4)Gal(b1-4)GlcNAc = biological target: Gal(a1-4)Gal(b1-4)GlcNAc
# Outline: as §1
# Gal(b1-2)Gal = biological target: Gal(b1-2)Gal
# Outline: as §1
# [10] = biological target: Gal(b1-3)GlcNAc(b1-2)Man(a1-3)[Gal(b1-3)GlcNAc(b1-2)Man(a1-6)]Man(b1-4)GlcNAc(b1-4)GlcNAc
# Outline: as §1
# [11] = biological target: Gal(b1-3)[Neu5Ac(b2-6)]GalNAc
# Outline: as §1
# [12] = biological target: Gal(b1-4)GalNAc(a1-3)[Fuc(a1-2)]Gal(b1-4)GlcNAc
# Outline: as §1
# GlcA(b1-6)Gal = biological target: GlcA(b1-6)Gal
# Outline: as §1
# [13] = biological target: GlcNAc(a1-4)Gal(b1-4)GlcNAc(b1-3)Gal(b1-4)[Fuc(a1-3)]GlcNAc(b1-3)Gal(b1-4)[Fuc(a1-3)]GlcNAc
# Outline: as §1
# [14] = biological target: Neu5Ac(a2-3)Gal(b1-3)GalNAc
# Outline: as §1
# [15] = biological target: Neu5Ac(a2-3)Gal(b1-3)GalNAc6S
# Outline: as §1
# [16] = biological target: Neu5Ac(a2-3)Gal(b1-3)GlcNAc
# Outline: as §1
# [17] = biological target: Neu5Ac(a2-3)Gal(b1-3)GlcNAc6S
# Outline: as §1
# [18] = biological target: Neu5Ac(a2-3)Gal(b1-3)[Fuc(a1-4)]GlcNAc(b1-3)Gal(b1-4)[Fuc(a1-3)]GlcNAc
# Outline: as §1
# [19] = biological target: Neu5Ac(a2-3)Gal(b1-4)GlcNAc(b1-3)Gal(b1-4)GlcNAc(b1-3)Gal(b1-4)GlcNAc
# Outline: as §1
# [20] = biological target: Neu5Ac(a2-3)Gal(b1-4)[Fuc(a1-3)]GlcNAc(b1-6)[Gal(b1-3)]GalNAc
# Outline: as §1
# [21] = biological target: Neu5Ac(a2-3)Gal(b1-4)[Fuc(a1-3)]GlcNAc(b1-6)[Neu5Ac(a2-3)Gal(b1-3)]GalNAc
# Outline: as §1
# Neu5Ac(a2-3)GalNAc = biological target: Neu5Ac(a2-3)GalNAc
# Outline: as §1
# [22] = biological target: Neu5Ac(a2-6)Gal(b1-4)GlcNAc(b1-2)Man(a1-3)Man(b1-4)GlcNAc(b1-4)GlcNAc
# Outline: as §1
# [23] = biological target: Neu5Ac(a2-6)Gal(b1-4)GlcNAc6S
# Outline: as §1
# [24] = biological target: Neu5Ac(b2-6)Gal(b1-4)GlcNAc
# Outline: as §1
# Neu5Gc(a2-3)Gal(b1-4)Glc = biological target: Neu5Gc(a2-3)Gal(b1-4)Glc
# Outline: as §1
# Neu5Gc(a2-6)GalNAc = biological target: Neu5Gc(a2-6)GalNAc
# Outline: as §1
binder,measurement,setting,value
"Neuropilin-1 (Rattus norvegicus), Q9QWJ9 (protein) MERGLPLLCATLALALALAGAFRSDKCGGTIKIENPGYLTSPGYPHSYHPSEKCEWLIQAPEPYQRIMINFNPHFDLEDRDCKYDYVEVIDGENEGGRLWGKFCGKIAPSPVVSSGPFLFIKFVSDYETHGAGFSIRYEIFKRGPECSQNYTAPTGVIKSPGFPEKYPNSLECTYIIFAPKMSEIILEFESFDLEQDSNPPGGVFCRYDRLEIWDGFPEVGPHIGRYCGQKTPGRIRSSSGILSMVFYTDSAIAKEGFSANYSVLQSSISEDFKCMEALGMESGEIHSDQITASSQYGTNWSVERSRLNYPENGWTPGEDSYREWIQVDLGLLRFVTAVGTQGAISKETKKKYYVKTYRVDISSNGEDWITLKEGNKAIIFQGNTNPTDVVFGVFPKPLITRFVRIKPASWETGISMRFEVYGCKITDYPCSGMLGMVSGLISDSQITASNQGDRNWMPENIRLVTSRTGWALPPSPHPYINEWLQVDLGDEKIVRGVIIQGGKHRENKVFMRKFKIAYSNNGSDWKMIMDDSKRKAKSFEGNNNYDTPELRAFTPLSTRFIRIYPERATHSGLGLRMELLGCEVEVPTAGPTTPNGNPVDECDDDQANCHSGTGDDFQLTGGTTVLATEKPTIIDSTIQSEFPTYGFNCEFGWGSHKTFCHWEHDSHAQLRWRVLTSKTGPIQDHTGDGNFIYSQADENQKGKVARLVSPVVYSQSSAHCMTFWYHMSGSHVGTLRVKLHYQKPEEYDQLVWMVVGHQGDHWKEGRVLLHKSLKLYQVIFEGEIGKGNLGGIAVDDISINNHIPQEDCAKPTDLDKKNTEIKIDETGSTPGYEEGKGDKNISRKPGNVLKTLDPILITIIAMSALGVLLGAVCGVVLYCACWHNGMSERNLSALENYNFELVDGVKLKKDKLNPQSNYSEA",glycan array binding signal (z-score),[1],7.46
same,glycan array binding signal (z-score),[2],2.97
same,glycan array binding signal (z-score),Fuc(a1-2)[Gal(a1-3)]Gal,-0.352
same,glycan array binding signal (z-score),[3],7.21
same,glycan array binding signal (z-score),[4],5.38
same,glycan array binding signal (z-score),[5],-0.035
same,glycan array binding signal (z-score),[6],-0.363
same,glycan array binding signal (z-score),[7],0.233
same,glycan array binding signal (z-score),[8],-0.201
same,glycan array binding signal (z-score),[9],4.58
same,glycan array binding signal (z-score),Gal(a1-4)Gal(b1-4)GlcNAc,-0.229
same,glycan array binding signal (z-score),Gal(b1-2)Gal,-0.273
same,glycan array binding signal (z-score),[10],-0.258
same,glycan array binding signal (z-score),[11],-0.235
same,glycan array binding signal (z-score),[12],0.018
same,glycan array binding signal (z-score),GlcA(b1-6)Gal,-0.148
same,glycan array binding signal (z-score),[13],2.61
same,glycan array binding signal (z-score),[14],-0.323
same,glycan array binding signal (z-score),[15],-0.301
same,glycan array binding signal (z-score),[16],-0.274
same,glycan array binding signal (z-score),[17],-0.371
same,glycan array binding signal (z-score),[18],0.102
same,glycan array binding signal (z-score),[19],-0.331
same,glycan array binding signal (z-score),[20],8.12
same,glycan array binding signal (z-score),[21],4.25
same,glycan array binding signal (z-score),Neu5Ac(a2-3)GalNAc,-0.28
same,glycan array binding signal (z-score),[22],-0.309
same,glycan array binding signal (z-score),[23],-0.311
same,glycan array binding signal (z-score),[24],-0.253
same,glycan array binding signal (z-score),Neu5Gc(a2-3)Gal(b1-4)Glc,-0.189
same,glycan array binding signal (z-score),Neu5Gc(a2-6)GalNAc,-0.331
